The record followed here is the supplement of paper PMC3842684.

The subject of the first test is P. falciparum NF54-pfs16-GFP early (I-III) stage gametocytes. Description: relative % inhibition of viable gametocyte number; higher = more gametocytocidal. To be noted: 5 µM; stage: early (I-III) gametocyte; incubation 72 h. The gist of the method: (§1)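 Magnet-isolated NF54 pfs16-GFP gametocytes at early (I/IIa, day 2) or late (day 8) stage were exposed to compound at 5 or 0.5 µM for 72 h at 37°C, 5% CO2, 5% O2, at 10% parasitaemia and 0.1% haematocrit. Elongated GFP objects with MitoTracker Red signal above cut-off were counted as viable by confocal imaging. Relative inhibition was normalised to in-plate vehicle and positive-control wells.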
Regarding `Cc1ccc(CN2CCC(C(=O)Nc3ccc(-c4cc5ccccc5[nH]4)cc3)CC2)o1`, the relative % inhibition worked out at 90.5%.
As for `CCOC(=O)c1c(C)n(-c2ccccc2)c2ccc(OC(=O)c3cc(OC)c(OC)c(OC)c3)cc12`, the relative % inhibition is -2.44%.
Take `O=C(Nc1ccc(Cl)cc1)N1CCN(c2ccc3nncn3n2)CC1`: the relative % inhibition was 6.7%.
`Cc1cc(Nc2ccc3ccccc3c2)n2ncnc2n1`: the relative % inhibition came to 3.61%.
As to `O=C(Nc1ccc(-c2nc3cc(NC(=O)c4ccc(Cl)cc4)ccc3[nH]2)cc1)c1ccc(Cl)cc1`, the relative % inhibition came to 48.5%.
As for `CCc1ccc(Nc2cc(C)c3ccc(O)cc3n2)cc1`, the relative % inhibition was found to be 99.6%.
Turning to `COc1ccc2c(c1OC)C(=O)N1c3ccccc3N=C(c3ccc(C)cc3)CC21` (stereo unspecified), the relative % inhibition is 60.6%.
Same read-out and setting: then `N=c1n(CCN2CCCCC2)c2ccccc2n1CC(=O)c1ccc(Cl)c(Cl)c1`, with 76.8%.
The same measure, in the same setting: for `COc1ccc2c(=O)cc(C(Cl)(Cl)Cl)oc2c1` the value was 85.1%; for `Cc1ccc(CSCc2ccc(C(=O)NC3CC3)o2)cc1`, -7.92%.
With `CCc1ccc(Nc2cc(C)nc3nc(C)nn23)cc1`, the relative % inhibition was -31%.
On the same count and under the same terms, then `COc1cc(-c2nc(-c3ccc(Sc4ccccc4)cc3)c(-c3ccccc3)[nH]2)cc(OC)c1O`, with 86.1%; and `O=c1cc(NC2CCN(CCCc3ccccc3)CC2)c2cc(Cl)ccc2o1`, with 79.8%.
Same read-out and setting: for `O=C(Nc1ccc(-c2nc3ccccc3[nH]2)cc1)c1ccc(Cl)c(Cl)c1` the value was -3.57%; for `COc1ccc(C(=O)Nc2ccc(Cl)cc2C(=O)Nc2ccncc2)cc1`, 22.3%; for `Cc1ccc2c(C)nc(Nc3nc(C)cc(-c4ccccc4)n3)nc2c1`, 88.6%.
The same measure, in the same setting: then `CC(=O)c1ccc(NC(=O)CSc2nc(-c3ccccc3Cl)ns2)cc1`, with 39.1%.
Regarding `CCOC(=O)c1cn(CC)c2cc(N3CCCCC3)c(F)cc2c1=O`, the relative % inhibition worked out at 17%.
Same read-out and setting: for `CCCN(CCC)CCCNC(=O)c1cc2c(-c3ccc(OC)c(OC)c3)nn(C)c2s1` the value was 43.5%; for `Cc1ccc(-c2cc(C(=O)Nc3ccc(S(=O)(=O)N4CCCCC4)cc3)[nH]n2)c(O)c1`, 51%; for `COc1ccc(-c2nc(NC(=O)CS(=O)(=O)c3ccc(F)cc3)sc2C)cc1`, 100%.
For `Cc1sc(NC(=O)c2ccccc2)c(C(c2cccs2)N2CCN(c3ccccc3)CC2)c1C` (stereo unspecified), the relative % inhibition was 12.8%.
On the same count and under the same terms, then `COc1cccc(NC(=O)Cn2c(C)c(C#N)c3ccccc32)c1`, with 45.2%; and `COc1ccccc1N=C1C(=O)c2ccccc2C(O)=C1N1CCCCC1`, with 44.6%; and `Cn1c(C(=O)c2cccc3ccccc23)nc2ccccc21`, with 19.9%.
The same measure, in the same setting: then `CCn1nc(-c2ccc(C(=O)OC)cc2)nc2c(=O)n(C)c(=O)nc1-2`, with 36.1%.
As to `Cc1ccc(-c2cc3nc4c(c(O)n3n2)CCCC4)cc1`, the relative % inhibition is -1.24%.
As to `CN1CCN(c2nc(Nc3ccc(O)cc3)nc3ccccc23)CC1`, the relative % inhibition was -9.15%.
On the same count and under the same terms, for `N#Cc1nc(Cc2cccc3ccccc23)oc1N1CCN(C(c2ccccc2)c2ccccc2)CC1` the value was 2.44%; for `COc1cccc(Nc2nc(N)c3ccccc3n2)c1`, -5.49%; for `Oc1ccc2ccccc2c1CNc1nc2ccccc2[nH]1`, 66.5%.
Turning to `CC(C)CCNCC(O)Cn1c2ccccc2c2ccccc21` (stereo unspecified), the relative % inhibition was 102%.
For `COc1ccc(C)c2sc(N(Cc3cccnc3)C(=O)c3ccc(C#N)cc3)nc12`, the relative % inhibition stood at 35.9%.
On the same count and under the same terms, for `COc1ccccc1C(=O)ON=C(N)Cc1cccc2ccccc12` the value was 78%.
Take `Nc1ccc(-c2nc3cc(Oc4ccc(Oc5ccc6[nH]c(-c7ccc(N)cc7)nc6c5)cc4)ccc3[nH]2)cc1`: the relative % inhibition amounted to 98%.
On the same count and under the same terms, for `COC(=O)c1ccc(Cl)c2c1C1C=CCC1C(c1cccc3ccccc13)N2` (stereo unspecified) the value was 8.02%; for `COc1ccc2nc(N)nc(C)c2c1`, 24.8%; for `O=C(NCc1ccco1)C1CCN(S(=O)(=O)c2ccc(Cl)cc2)CC1`, 3.24%.

In the next test the test system is P. falciparum NF54-pfs16-GFP late (IV-V) stage gametocytes. Described as above. To be noted: 0.5 µM; stage: late (IV-V) gametocyte; incubation 72 h. The gist of the method:
as §1
On to `Cc1ccc(CN2CCC(C(=O)Nc3ccc(-c4cc5ccccc5[nH]4)cc3)CC2)o1`, for which the relative % inhibition came to 3.47%.
On the same count and under the same terms, for `CCOC(=O)c1c(C)n(-c2ccccc2)c2ccc(OC(=O)c3cc(OC)c(OC)c(OC)c3)cc12` the value was -15.1%; for `O=C(Nc1ccc(Cl)cc1)N1CCN(c2ccc3nncn3n2)CC1`, 4.09%.
On the same count and under the same terms, then `Cc1cc(Nc2ccc3ccccc3c2)n2ncnc2n1`, with 1.55%.
With `O=C(Nc1ccc(-c2nc3cc(NC(=O)c4ccc(Cl)cc4)ccc3[nH]2)cc1)c1ccc(Cl)cc1`, the relative % inhibition was -5.09%.
The same measure, in the same setting: for `CCc1ccc(Nc2cc(C)c3ccc(O)cc3n2)cc1` the value was 16.3%.
Same read-out and setting: then `COc1ccc2c(c1OC)C(=O)N1c3ccccc3N=C(c3ccc(C)cc3)CC21` (stereo unspecified), with -8.16%; and `N=c1n(CCN2CCCCC2)c2ccccc2n1CC(=O)c1ccc(Cl)c(Cl)c1`, with 55.4%.
In the case of `COc1ccc2c(=O)cc(C(Cl)(Cl)Cl)oc2c1`, the relative % inhibition came out at 8.37%.
Take `Cc1ccc(CSCc2ccc(C(=O)NC3CC3)o2)cc1`: the relative % inhibition stood at 19.6%.
For the compound `CCc1ccc(Nc2cc(C)nc3nc(C)nn23)cc1`, the relative % inhibition amounted to 4.51%.
The same measure, in the same setting: then `COc1cc(-c2nc(-c3ccc(Sc4ccccc4)cc3)c(-c3ccccc3)[nH]2)cc(OC)c1O`, with 3.44%; and `O=c1cc(NC2CCN(CCCc3ccccc3)CC2)c2cc(Cl)ccc2o1`, with -5.8%; and `O=C(Nc1ccc(-c2nc3ccccc3[nH]2)cc1)c1ccc(Cl)c(Cl)c1`, with 0.0958%.
As for `COc1ccc(C(=O)Nc2ccc(Cl)cc2C(=O)Nc2ccncc2)cc1`, the relative % inhibition was -6.74%.
Regarding `Cc1ccc2c(C)nc(Nc3nc(C)cc(-c4ccccc4)n3)nc2c1`, the relative % inhibition was 111%.
Take `CC(=O)c1ccc(NC(=O)CSc2nc(-c3ccccc3Cl)ns2)cc1`: the relative % inhibition was 22.2%.
Consider `CCOC(=O)c1cn(CC)c2cc(N3CCCCC3)c(F)cc2c1=O`, for which the relative % inhibition stood at 91.5%.
As for `CCCN(CCC)CCCNC(=O)c1cc2c(-c3ccc(OC)c(OC)c3)nn(C)c2s1`, the relative % inhibition was found to be 18.3%.
With `Cc1ccc(-c2cc(C(=O)Nc3ccc(S(=O)(=O)N4CCCCC4)cc3)[nH]n2)c(O)c1`, the relative % inhibition was -1.52%.
The same measure, in the same setting: then `COc1ccc(-c2nc(NC(=O)CS(=O)(=O)c3ccc(F)cc3)sc2C)cc1`, with 73%.
The same measure, in the same setting: for `Cc1sc(NC(=O)c2ccccc2)c(C(c2cccs2)N2CCN(c3ccccc3)CC2)c1C` (stereo unspecified) the value was 43.3%; for `COc1cccc(NC(=O)Cn2c(C)c(C#N)c3ccccc32)c1`, -4.97%; for `COc1ccccc1N=C1C(=O)c2ccccc2C(O)=C1N1CCCCC1`, -11.2%.
The same measure, in the same setting: then `Cn1c(C(=O)c2cccc3ccccc23)nc2ccccc21`, with 9.04%; and `CCn1nc(-c2ccc(C(=O)OC)cc2)nc2c(=O)n(C)c(=O)nc1-2`, with 68%.
With `Cc1ccc(-c2cc3nc4c(c(O)n3n2)CCCC4)cc1`, the relative % inhibition was found to be 4.75%.
Same read-out and setting: then `CN1CCN(c2nc(Nc3ccc(O)cc3)nc3ccccc23)CC1`, with -10.7%; and `N#Cc1nc(Cc2cccc3ccccc23)oc1N1CCN(C(c2ccccc2)c2ccccc2)CC1`, with 7.14%.
The same measure, in the same setting: then `COc1cccc(Nc2nc(N)c3ccccc3n2)c1`, with 7.14%; and `Oc1ccc2ccccc2c1CNc1nc2ccccc2[nH]1`, with 6.29%; and `CC(C)CCNCC(O)Cn1c2ccccc2c2ccccc21` (stereo unspecified), with 19%.
Still for that read-out and setting: then `COc1ccc(C)c2sc(N(Cc3cccnc3)C(=O)c3ccc(C#N)cc3)nc12`, with -23.5%; and `COc1ccccc1C(=O)ON=C(N)Cc1cccc2ccccc12`, with 5.05%; and `Nc1ccc(-c2nc3cc(Oc4ccc(Oc5ccc6[nH]c(-c7ccc(N)cc7)nc6c5)cc4)ccc3[nH]2)cc1`, with 13.4%.
On to `COC(=O)c1ccc(Cl)c2c1C1C=CCC1C(c1cccc3ccccc13)N2` (stereo unspecified), for which the relative % inhibition was -9.69%.
With `COc1ccc2nc(N)nc(C)c2c1`, the relative % inhibition was 10.6%.
Still for that read-out and setting: then `O=C(NCc1ccco1)C1CCN(S(=O)(=O)c2ccc(Cl)cc2)CC1`, with 18.1%.
